# Results filed as inconclusive are left out. Active and inactive are the calls of the source. Unless noted, calls come from the whole dose curve; as a rule, active = well fitted inhibition curve with a large enough effect in the repeat runs; inconclusive = weak or mixed curves; inactive = no such curve, though single readings can be large or run the other way.
# Assay: qHTS assay to identify small molecule antagonists of the estrogen related receptor (ERR) signaling pathway from Tox21 library (AID 1224848); note: nearly all actives have a fitted effect of over 50% in size
# Conditions: ERR reporter cell line, luciferase antagonist mode, 18 h; series mostly up to 92.4 µM
# How it was run: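 Compounds dissolved in DMSO are pin-transferred onto ERR reporter cells (2,000 per well) that have settled for 6 h at 37 C. Plates then incubate 18 h at 37 C before ONE-Glo luciferase reagent and a luminescence read 30 min later.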
# % is set by controls: 0 for no effect and ±100 for the full control effect.
row,Compound,outcome
1,Nc1nc(Cl)cc(Cl)n1,inactive
2,Cc1ccc(O)c(C(=O)c2ccccc2)c1,inactive
3,COC(=O)C(c1ccccc1Cl)N1CCc2sccc2C1 (stereo unspecified),inactive
4,Nc1cc(S(=O)(=O)O)ccc1O,inactive
5,O=C1Nc2ccccc2C1=O,inactive
6,CCCC(C)C(O)CC (stereo unspecified),inactive
7,NNC(=O)OCc1ccccc1,inactive
8,Cc1cc(C)c(C)c(C)c1,inactive
9,C=C(C)C(=O)OCCOC1CC2CC1C1C=CCC21 (stereo unspecified),inactive
10,O=C(O)CCCCCCCCCC(=O)O,inactive
11,CCN1CCN(C(=O)N[C@@H](C(=O)N[C@@H]2C(=O)N3[C@@H]2SC(C)(C)[C@H]3C(=O)O)c2ccccc2)C(=O)C1=O,inactive

# Assay: qHTS assay to identify small molecule agonists of the estrogen related receptor (ERR) signaling pathway from Tox21 library (AID 1224849; calls by dose curve; note: nearly all actives have a fitted effect of over 15% in size)
# Conditions: ERR reporter cell line, ONE-Glo luciferase, 18 h; at 92.4 µM (top of the series) unless noted
# How it was run: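 Cells carrying the ERR reporter were plated and allowed to settle for 6 h, exposed to library compounds for 18 h at 37 C, then lysed with ONE-Glo and luminescence measured.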
row,Compound,"activity change, positive = activation"
1,Nc1nc(Cl)cc(Cl)n1,-1.17% (inactive)
2,Cc1ccc(O)c(C(=O)c2ccccc2)c1,-3.28% (inactive)
3,COC(=O)C(c1ccccc1Cl)N1CCc2sccc2C1 (stereo unspecified),-2.43% [at 42.5 µM] (inactive)
4,Nc1cc(S(=O)(=O)O)ccc1O,6.11% (inactive)
5,O=C1Nc2ccccc2C1=O,-1.92% (inactive)
6,CCCC(C)C(O)CC (stereo unspecified),-0.957% (inactive)
7,NNC(=O)OCc1ccccc1,-10.3% (inactive)
8,Cc1cc(C)c(C)c(C)c1,5.28% (inactive)
9,O=C(O)CCCCCCCCCC(=O)O,3.45% (inactive)
10,CCN1CCN(C(=O)N[C@@H](C(=O)N[C@@H]2C(=O)N3[C@@H]2SC(C)(C)[C@H]3C(=O)O)c2ccccc2)C(=O)C1=O,8.89% [at 42.5 µM] (inactive)
